# Values joined by “and” are separate entries in the source; they are usually repeats but may differ in a detail not shown here. Equal values may be shown once. About 2,000 (36%) of roughly 5,500 compounds were called active. Inconclusive results (about 18%) are left out. The list shows a part of the results. Values without a mark were called inactive. Cut-off read from the data, not from the text of the source: active = normalized growth mostly below about 0.91 (no sharp cut-off); inconclusive = no clear call, values can overlap the other calls; inactive = mostly above about 0.92.
# Assay: chemical genetic growth profiling, strain panel (AID 1159580);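 note: tested at 20 µM; growth read once vehicle control cultures reached saturation at 30 °C; 1 = growth at the plate median or of vehicle wells; lower values mean less growth of the strain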
# Conditions: S. cerevisiae deletion strains, growth OD
smiles,measurement,setting,value
CC(C)=CCc1c(O)cc2oc(C)cc(=O)c2c1O,normalized growth,"locus YAL013W, strain DEP1, hits give low values",0.96
same,normalized growth,"locus YAL021C, strain ccr4, hits give low values",1.01
same,normalized growth,"locus YAL026C, strain drs2, hits give low values",0.977
same,normalized growth,"locus YAL030W, strain snc1, hits give low values",0.986
same,normalized growth,"locus YBL061C, strain skt5, hits give low values",0.973
same,normalized growth,"locus YBR009C, strain hhf1, hits give low values",0.984
same,normalized growth,"locus YBR021W, strain FUR4, hits give low values",0.998
same,normalized growth,"locus YBR023C, strain chs3, hits give low values",0.953
same,normalized growth,"locus YBR171W, strain sec66, hits give low values",0.973
same,normalized growth,"locus YBR229C, strain ROT2, hits give low values",1.01
same,normalized growth,"locus YBR231C, strain swc5, hits give low values",0.98
same,normalized growth,"locus YBR279W, strain paf1, hits give low values",0.982
same,normalized growth,"locus YCL011C, strain gbp2, hits give low values",0.975
same,normalized growth,"locus YCL016C, strain dcc1, hits give low values",0.969
same,normalized growth,"locus YCL029C, strain bik1, hits give low values",0.986
same,normalized growth,"locus YCL061C, strain MRC1, hits give low values",0.973
same,normalized growth,"locus YCL069W, strain vba3, hits give low values",1.01
same,normalized growth,"locus YCR088W, strain abp1, hits give low values",0.957
same,normalized growth,"locus YDL005C, strain med2, hits give low values",0.981
same,normalized growth,"locus YDL035C, strain GPR1, hits give low values",0.912
same,normalized growth,"locus YDL040C, strain nat1, hits give low values",0.986
same,normalized growth,"locus YDL074C, strain BRE1, hits give low values",0.947
same,normalized growth,"locus YDL101C, strain DUN1, hits give low values",0.993
same,normalized growth,"locus YDL185W, strain tfp1, hits give low values",0.98
same,normalized growth,"locus YDL192W, strain arf1, hits give low values",0.93
same,normalized growth,"locus YDR001C, strain nth1, hits give low values",0.976
same,normalized growth,"locus YDR069C, strain doa4, hits give low values",1
same,normalized growth,"locus YDR101C, strain arx1, hits give low values",0.907 (active)
same,normalized growth,"locus YDR137W, strain rgp1, hits give low values",0.855
same,normalized growth,"locus YDR159W, strain sac3, hits give low values",0.983
same,normalized growth,"locus YDR162C, strain NBP2, hits give low values",0.903
same,normalized growth,"locus YDR195W, strain ref2",1.16 [resistant] (active)
same,normalized growth,"locus YDR297W, strain sur2, hits give low values",0.973
same,normalized growth,"locus YDR318W, strain mcm21, hits give low values",0.929
same,normalized growth,"locus YDR334W, strain swr1, hits give low values",0.985
same,normalized growth,"locus YDR335W, strain msn5, hits give low values",0.972
same,normalized growth,"locus YDR388W, hits give low values",0.977
same,normalized growth,"locus YDR392W, strain spt3, hits give low values",0.87
same,normalized growth,"locus YDR502C, strain sam2, hits give low values",0.963
same,normalized growth,"locus YEL003W, strain gim4, hits give low values",0.976
same,normalized growth,"locus YEL037C, strain rad23, hits give low values",0.993
same,normalized growth,"locus YEL061C, strain CIN8 (second series), hits give low values",0.979
same,normalized growth,"locus YEL061C, strain CIN8, hits give low values",1
same,normalized growth,"locus YER015W, strain faa2, hits give low values",0.983
same,normalized growth,"locus YER016W, strain bim1, hits give low values",0.965
same,normalized growth,"locus YER110C, hits give low values",0.989
same,normalized growth,"locus YER111C, strain swi4, hits give low values",1
same,normalized growth,"locus YER155C, strain BEM2 (second series), hits give low values",0.973
same,normalized growth,"locus YER155C, strain BEM2, hits give low values",0.992
same,normalized growth,"locus YER167W, strain BCK2, hits give low values",0.932
same,normalized growth,"locus YFR010W, strain ubp6, hits give low values",0.98
same,normalized growth,"locus YGL078C, strain dbp3, hits give low values",0.987
same,normalized growth,"locus YGL086W, strain mad1, hits give low values",0.915 (active)
same,normalized growth,"locus YGL167C, strain pmr1, hits give low values",0.996
same,normalized growth,"locus YGL173C, strain kem1, hits give low values",0.985
same,normalized growth,"locus YGL227W, strain vid30, hits give low values",0.968
same,normalized growth,"locus YGL240W, strain doc1, hits give low values",0.968
same,normalized growth,"locus YGL248W, strain PDE1, hits give low values",0.965
same,normalized growth,"locus YGL253W, strain hxk2, hits give low values",0.964
same,normalized growth,"locus YGR078C, strain PAC10, hits give low values",0.959
same,normalized growth,"locus YGR135W, strain pre9, hits give low values",1
same,normalized growth,"locus YGR252W, strain gcn5, hits give low values",0.878
same,normalized growth,"locus YHR013C, strain ard1, hits give low values",1.21 [resistant] (active)
same,normalized growth,"locus YHR027C, strain rpn1, hits give low values",0.999
same,normalized growth,"locus YHR030C, strain SLT2, hits give low values",1 and 0.999
same,normalized growth,"locus YHR079C, strain IRE1 (second series), hits give low values",1
same,normalized growth,"locus YHR079C, strain IRE1, hits give low values",0.971
same,normalized growth,"locus YHR094C, strain hxt1, hits give low values",0.999
same,normalized growth,"locus YHR129C, strain ARP1, hits give low values",0.987
same,normalized growth,"locus YHR142W, strain chs7, hits give low values",0.851 (active)
same,normalized growth,"locus YHR200W, strain rpn10, hits give low values",0.915 (active)
same,normalized growth,"locus YIL066C, strain RNR3, hits give low values",0.95
same,normalized growth,"locus YIL073C, strain SPO22, hits give low values",1.01
same,normalized growth,"locus YIL125W, strain kgd1, hits give low values",0.904 (active)
same,normalized growth,"locus YIR030C, strain dcg1, hits give low values",0.988
same,normalized growth,"locus YJL092W, strain hpr5, hits give low values",0.975
same,normalized growth,"locus YJL095W, strain BCK1 (second series), hits give low values",0.97
same,normalized growth,"locus YJL095W, strain BCK1, hits give low values",0.928 and 0.969
same,normalized growth,"locus YJL115W, strain asf1, hits give low values",0.984
same,normalized growth,"locus YJL129C, strain trk1, hits give low values",0.951
same,normalized growth,"locus YJL134W, strain LCB3, hits give low values",1
same,normalized growth,"locus YJL154C, strain vps35, hits give low values",0.983
same,normalized growth,"locus YJL164C, strain tpk1, hits give low values",0.929
same,normalized growth,"locus YJL166W, strain qcr8, hits give low values",0.972
same,normalized growth,"locus YJL168C, strain set2, hits give low values",0.999
same,normalized growth,"locus YJL187C, strain SWE1 (second series), hits give low values",0.966
same,normalized growth,"locus YJL187C, strain SWE1, hits give low values",0.98

# From PubChem BioAssay AID1159580 (chemical genetic matrix, 2015)
